# Assay results taken from PubChem BioAssay (NCI).
# Compounds without any hit were thinned out: in the full panel of roughly 83,000, 20% have a hit.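 The test compound was applied at a single concentration to cells in 96-well plates for 48 hours, and percent growth was recorded.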 Values without a mark were called inactive. The source made the active and inactive calls. How the source made its calls: active means growth percent below 10; inactive means the rest.
# System: IGROV1 ovarian
# Experiment: NCI-60 one-dose screen, 48 h (100 = growth as untreated, 0 = no growth, -100 = all killed)
# Settings: 10 µM unless noted
row,Compound,growth
1,O=C(Cn1c2ccccc2c2ccncc21)N/N=C/c1c[nH]c2ccccc12,89.2%
2,Cc1ccc(-c2nc3c(N=Nc4ccc(S(N)(=O)=O)cc4)c(N)nn3c(N)c2C#N)cc1,37.4%
3,O=C(Nc1ccccc1Cl)c1c[nH]c(=O)c(-c2ccc(N3CCCOC4(CC4)C3)cc2)c1,85.7%
4,OC(COc1ccccc1Cl)CN1CCN(c2ccc(Cl)cc2)CC1 (stereo not drawn),96%
5,Nc1nccc2c1ccn2-c1ccc(NC(=O)Nc2cccc(C(F)(F)F)c2)cc1,95.1%
6,O=C(Nc1ccc(-n2ccc3c(NC(=O)c4ccccc4)nccc32)cc1)Nc1cccc(C(F)(F)F)c1,54.1%
7,O=C1C(Cl)=C(Nc2ccccc2)C(=O)C(Cl)=C1Nc1ccccc1,110%
8,CC(=O)Nc1ccc([I+]c2ccc([N+](=O)[O-])cc2)cc1,80.8%
9,CCN1CCN(Cc2ccc(NC(=O)Nc3cccc(-n4ccc5c(NC(=O)c6ccccc6)nccc54)c3)cc2C(F)(F)F)CC1,74.8%
10,O=C(Nc1cccc(-n2ccc3c(NC(=O)c4ccccc4)nccc32)c1)c1cccc(C(F)(F)F)c1,15.9%
11,CC(=O)N[C@@H](CNC(=O)c1cc(NC(=O)c2cc(NC(=O)c3cc(NC(=O)c4nccn4C)cn3C)cn2C)cn1C)CC(=O)Nc1cn(C)c(C(=O)Nc2cc(C(=O)Nc3cc(C(=O)Nc4cc(C(=O)NCCCN(C)CCCNC(=O)c5cccc(C(=O)O)c5)n(C)c4)n(C)c3)n(C)c2)n1,113%
12,CCOC(=O)c1cnc2c(OC)ccc(OC)c2c1Cl,117%
13,NS(=O)(=O)c1ccc(Nc2nc(O)c(/C=C3\C=Nc4ccccc43)s2)cc1,92.5%
14,CNC(=O)NN,108%
15,Cc1cc(O[C@@H]2O[C@@H](C)[C@H](O)[C@@H](O)[C@H]2O)c2c3c(c(O[C@@H]4O[C@@H](C)[C@H](O)[C@@H](O)[C@H]4O)cc2c1)C(=O)c1c(O)cccc1C3=O,89.3%
16,Cc1cccc(Cc2cnc(NC(=O)CCc3ccc(C)o3)s2)c1,32.2%
17,C=CC(=O)NC(=O)Nc1ccccc1Cl,88.2%
18,COc1cccc(-c2nc3sccn3c2-c2ccnc(NCCNC(=O)c3ccccc3)n2)c1,69.2%
19,COc1ccc(-c2nn(-c3ccc(NC(=O)Nc4ccc(Cl)c(C(F)(F)F)c4)cc3)cc2-c2ccncc2)cc1Cl,24.8%

row,Compound,growth
1,CC(C)CNCC(O)COc1ccc(C(C)(C)c2ccc(OCC(O)CNCC(C)C)cc2)cc1 (stereo not drawn),47.4%
2,Cc1ccc2[nH]c3nc4cccnc4c(C)c3c2c1,85.8%
3,O=C(Nc1ccc(-n2ccc3c(NC(=O)c4ccccc4)nccc32)cc1)c1ccc(Cl)c(C(F)(F)F)c1,36%
4,COc1ccc(-c2nn(-c3ccc(NC(=O)Nc4ccc(Cl)c(Cl)c4)cc3)cc2-c2ccncc2)cc1Cl,36.6%
5,Nc1nccc2c1ccn2-c1cccc(NC(=O)c2ccc(N3CCOCC3)c(C(F)(F)F)c2)c1,28.1%
6,COc1ccc(/C=C/C(=O)/C=C(/C=C/c2ccc(OC)c(OC)c2OC)OB(F)F)c(OC)c1OC,26.3%
7,Cc1cc[n+](CCCC[n+]2ccc(C)cc2)cc1,99.7%
8,COC1=C(OC)C(=O)C=CC1=O,96.5%
9,Cc1ccccc1C[P+](c1ccccc1)(c1ccccc1)c1ccccc1,20%
10,CC/C(=C(\CC)c1ccc(OCCN(CC)CC)cc1)c1ccc(OCCN(CC)CC)cc1,59.9%
11,COc1cccc(-c2nc3sccn3c2-c2ccnc(NCCNC(=O)Nc3cccc(C(F)(F)F)c3)n2)c1,50.9%
12,COc1ccc(-c2cnc(-c3ccc(F)cc3)[nH]2)cc1,95.3%
13,O=C(Nc1ccc(-n2cc(-c3ccncc3)c(-c3ccc(O)c(Cl)c3)n2)cc1)c1ccc(Cl)c(C(F)(F)F)c1,52.9%
14,O=C(Nc1ccc(-n2ccc3c(NC(=O)c4ccccc4)ncnc32)cc1)c1ccc(Cl)c(C(F)(F)F)c1,15.3%
15,C=CC(=O)Nc1cccc(Nc2nc(Nc3ccc(OCCOC(F)F)cc3)ncc2F)c1,14%
16,O=[N+]([O-])c1cccc(C(c2ccccc2)c2ccccc2)c1,84.5%
17,O=C(NCCNc1nccc(-c2c(-c3cccc(O)c3)nc3sccn23)n1)Nc1cccc(C(F)(F)F)c1,65.6%
18,O=C(Nc1cccc(-n2ccc3c(NC(=O)c4ccccc4)nccc32)c1)c1cc(N2CCOCC2)cc(C(F)(F)F)c1,4.25% (active)
19,O=C(Nc1ccc(-n2cc(-c3ccncc3)c(-c3ccc(O)c(Cl)c3)n2)cc1)c1cc(C(F)(F)F)cc(C(F)(F)F)c1,61.4%
